Measurements published in PubChem BioAssay.
The source made the active and inactive calls. Cut-off read from the data, not from the text of the source, unless noted: active = inhibition above about 25%; inactive = the rest.

How the values were obtained:
[1] = biological target: Nuclear receptor coactivator 3 (Homo sapiens) (UniProt Q9Y6Q9); assay: SRC3 coactivator transcriptional activity inhibitors, confirmation, cell-based, luminescence, quadruplicate (AID 588792;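 active = mean inhibition over 43.08%, the solvent-only control mean plus 3 SD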;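 note: 0% = DMSO treated cells and 100% = gossypol at 36 µM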); settings: HEK293 GAL4-SRC3 luciferase reporter, at 3.6 µM, hits give high values
[2] = system: transactivating tegument protein VP16 (Human herpesvirus 1), Gal4-VP16 luciferase reporter; assay: VP16 transactivation inhibitors, counter-screen for SRC3 inhibitor project, cell-based, luminescence, high throughput (AID 588794; in the data active = inhibition above about 30%); settings: mammalian cells, VP16-driven luciferase reporter luminescence; at 3.6 µM; hits give high values
[3] = biological target: Nuclear receptor coactivator 1 (Homo sapiens) (UniProt Q15788); assay: SRC1 coactivator transcriptional activity inhibitors, confirmation, cell-based, luminescence, quadruplicate (AID 588820;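 active = mean inhibition above 46.68%, the untreated control wells mean plus 3 SD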;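 note: 0% = DMSO wells and 100% = gossypol 36 µM treated wells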); settings: HEK293 GAL4-SRC1 luciferase reporter, at 3.6 µM, hits give high values
[4] = VP16 transactivation inhibitors, counter-screen for SRC1 inhibitor project, cell-based, luminescence, high throughput (AID 588824); settings: cell-based VP16 transactivation luciferase luminescence; at 3.6 µM; hits give high values

Chain of Nuclear receptor coactivator 1 (Homo sapiens) (Q15788 whole entry, looked up, the tested form may be a part): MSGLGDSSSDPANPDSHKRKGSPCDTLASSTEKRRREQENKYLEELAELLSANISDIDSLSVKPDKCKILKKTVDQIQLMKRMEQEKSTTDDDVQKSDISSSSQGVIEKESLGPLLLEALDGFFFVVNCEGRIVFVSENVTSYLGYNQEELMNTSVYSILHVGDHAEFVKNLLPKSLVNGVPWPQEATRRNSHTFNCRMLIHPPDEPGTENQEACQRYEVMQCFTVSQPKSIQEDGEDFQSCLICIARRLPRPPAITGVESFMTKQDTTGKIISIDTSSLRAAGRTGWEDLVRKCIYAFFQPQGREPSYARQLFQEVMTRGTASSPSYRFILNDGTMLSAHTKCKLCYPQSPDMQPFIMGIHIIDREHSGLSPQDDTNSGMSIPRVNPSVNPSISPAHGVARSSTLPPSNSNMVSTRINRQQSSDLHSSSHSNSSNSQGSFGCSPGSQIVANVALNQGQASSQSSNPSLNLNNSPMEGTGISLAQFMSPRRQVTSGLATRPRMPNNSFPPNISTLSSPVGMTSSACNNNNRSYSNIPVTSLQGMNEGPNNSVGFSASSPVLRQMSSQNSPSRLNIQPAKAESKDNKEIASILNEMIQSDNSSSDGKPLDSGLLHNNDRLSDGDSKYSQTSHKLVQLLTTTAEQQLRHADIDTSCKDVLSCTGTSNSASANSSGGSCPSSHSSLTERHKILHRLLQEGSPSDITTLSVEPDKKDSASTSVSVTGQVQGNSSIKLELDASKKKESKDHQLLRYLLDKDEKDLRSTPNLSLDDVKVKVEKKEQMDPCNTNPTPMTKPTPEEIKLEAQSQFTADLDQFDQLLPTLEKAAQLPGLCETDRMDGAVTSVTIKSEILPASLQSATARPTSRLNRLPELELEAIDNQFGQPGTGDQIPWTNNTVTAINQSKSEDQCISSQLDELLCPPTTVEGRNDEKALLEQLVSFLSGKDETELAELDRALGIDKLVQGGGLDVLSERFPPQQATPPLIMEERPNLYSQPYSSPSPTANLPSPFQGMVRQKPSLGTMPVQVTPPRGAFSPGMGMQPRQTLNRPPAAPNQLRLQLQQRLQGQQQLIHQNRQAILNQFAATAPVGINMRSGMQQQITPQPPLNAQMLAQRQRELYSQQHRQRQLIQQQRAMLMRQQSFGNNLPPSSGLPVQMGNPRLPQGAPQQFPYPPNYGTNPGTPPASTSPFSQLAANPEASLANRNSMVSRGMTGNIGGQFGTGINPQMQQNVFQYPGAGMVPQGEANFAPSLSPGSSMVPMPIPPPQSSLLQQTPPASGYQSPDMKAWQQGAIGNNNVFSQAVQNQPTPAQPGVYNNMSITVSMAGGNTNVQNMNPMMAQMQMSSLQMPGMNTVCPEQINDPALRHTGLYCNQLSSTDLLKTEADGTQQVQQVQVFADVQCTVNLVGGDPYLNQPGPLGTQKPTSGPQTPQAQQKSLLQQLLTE
Chain of Nuclear receptor coactivator 3 (Homo sapiens) (Q9Y6Q9 whole entry, looked up, the tested form may be a part): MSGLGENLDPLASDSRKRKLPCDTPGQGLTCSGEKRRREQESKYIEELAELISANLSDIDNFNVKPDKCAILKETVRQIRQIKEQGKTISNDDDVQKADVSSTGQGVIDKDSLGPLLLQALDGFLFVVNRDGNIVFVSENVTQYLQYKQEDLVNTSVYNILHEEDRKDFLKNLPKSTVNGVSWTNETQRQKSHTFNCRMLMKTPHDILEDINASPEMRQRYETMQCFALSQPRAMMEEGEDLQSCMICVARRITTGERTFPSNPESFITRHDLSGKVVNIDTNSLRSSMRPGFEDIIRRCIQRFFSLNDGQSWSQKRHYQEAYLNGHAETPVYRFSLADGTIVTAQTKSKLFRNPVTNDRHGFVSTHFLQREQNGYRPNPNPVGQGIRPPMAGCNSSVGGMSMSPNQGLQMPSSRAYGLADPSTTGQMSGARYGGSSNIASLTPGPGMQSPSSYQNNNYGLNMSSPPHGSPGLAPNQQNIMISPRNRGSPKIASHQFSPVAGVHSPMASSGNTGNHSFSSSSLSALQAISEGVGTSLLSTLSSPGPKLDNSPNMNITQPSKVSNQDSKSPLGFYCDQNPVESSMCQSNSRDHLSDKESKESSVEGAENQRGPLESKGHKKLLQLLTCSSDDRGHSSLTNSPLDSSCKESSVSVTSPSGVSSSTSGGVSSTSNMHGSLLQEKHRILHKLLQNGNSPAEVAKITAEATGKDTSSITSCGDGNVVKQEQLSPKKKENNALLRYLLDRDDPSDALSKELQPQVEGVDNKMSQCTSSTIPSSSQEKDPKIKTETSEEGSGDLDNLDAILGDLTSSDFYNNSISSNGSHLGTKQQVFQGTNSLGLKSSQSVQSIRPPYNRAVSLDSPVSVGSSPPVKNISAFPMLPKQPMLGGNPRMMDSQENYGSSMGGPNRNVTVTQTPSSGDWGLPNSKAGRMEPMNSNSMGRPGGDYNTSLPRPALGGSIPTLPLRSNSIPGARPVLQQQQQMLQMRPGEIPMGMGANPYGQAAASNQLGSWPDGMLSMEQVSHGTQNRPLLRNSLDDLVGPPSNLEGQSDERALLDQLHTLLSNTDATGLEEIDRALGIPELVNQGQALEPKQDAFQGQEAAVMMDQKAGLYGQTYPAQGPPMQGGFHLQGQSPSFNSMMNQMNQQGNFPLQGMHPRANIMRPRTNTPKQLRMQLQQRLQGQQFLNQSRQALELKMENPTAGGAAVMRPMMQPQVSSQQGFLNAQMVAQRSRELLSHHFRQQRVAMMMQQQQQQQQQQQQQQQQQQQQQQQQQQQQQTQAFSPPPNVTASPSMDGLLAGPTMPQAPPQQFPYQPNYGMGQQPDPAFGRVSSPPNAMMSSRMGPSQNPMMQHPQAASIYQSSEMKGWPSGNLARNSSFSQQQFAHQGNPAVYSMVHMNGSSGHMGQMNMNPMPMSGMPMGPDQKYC

SMILES | inhibition [1] | inhibition [2] | inhibition [3] | inhibition [4]
CCOC(=O)N=Nc1c2ccccc2c2nc3no[nH]c3nc12 | 95.7% (active) | 93.1% (active) | 88.3% (active) | 92.4% (active)
N=c1c2c(-c3ccccc3)c(-c3ccccc3)n(Cc3ccco3)c2ncn1CCCO | 26.8% (inactive) | 52.6% (active) | 36.9% (inactive) | 51.3% (active)
NNC(=O)c1cnn(Cc2ccccc2)c1N | -5.29% (inactive) | 2.66% (inactive) | -14.9% (inactive) | -5.69% (inactive)
Cc1nn(-c2ccccc2)c(Cl)c1C(=O)N1CCN(c2ncnc3c2cnn3-c2ccccc2)CC1 | 25.8% (inactive) | 31.4% (active) | 4.61% (inactive) | 44.9% (active)
CC(=O)c1cccc(NC(=O)Nc2cccnc2)c1 | 64.6% (active) | 36.1% (active) | 58% (active) | 33.6% (active)
O=[N+]([O-])c1ccc(NC(c2ccccc2)c2ccc3cccnc3c2O)cc1 (stereo not drawn) | 65% (active) | 58.8% (active) | 65.4% (active) | 71.2% (active)
CCCS(=O)(=O)Nc1ccc(Nc2c3ccccc3nc3ccccc23)c(OC)c1 | 64.2% (active) | 17.1% (inactive) | 56.8% (active) | 2.6% (inactive)
COc1cc(Cl)cc(/C=N\NC(=O)c2ccc3c(c2)OCO3)c1O | 24.7% (inactive) | 33.3% (active) | 30.5% (inactive) | 33.6% (active)
Nc1nc(=O)n(C2OC(CO)C(O)C2O)cc1F (stereo not drawn) | 13.6% (inactive) | 31.5% (active) | 40.1% (inactive) | 38.9% (active)
COc1cccc(/C=N/NC(=O)c2cc3c(OC)cccc3[nH]2)c1O | 28.5% (inactive) | 29% (inactive) | 37.1% (inactive) | 26% (active)
O=C(Nc1ccc(N2CCN(C(=O)c3ccc(Cl)cc3)CC2)cc1)c1ccc2c(c1)OCCO2 | 14.2% (inactive) | 42% (active) | 1.25% (inactive) | 42.5% (active)
COc1ccc(Cl)cc1Nc1nc(-c2sc(NC(=O)C(C)(C)C)nc2C)cs1 | 15.2% (inactive) | 35.9% (active) | 14.5% (inactive) | 39.8% (active)
CCOC(=O)C(=Cc1ccccc1OC)C(=O)OCC | 27.3% (inactive) | 25.4% (inactive) | 9.25% (inactive) | 22.2% (inactive)
CCCCNc1nc2c(c(=O)n(C)c(=O)n2C)n1Cc1cccc(OC)c1 | 11.7% (inactive) | 25.3% (inactive) | 16.8% (inactive) | 26.6% (active)
O=C(NC(=O)N1CCN(c2cccc(Cl)c2)CC1)c1ccccc1 | 23.9% (inactive) | 43.6% (active) | 17.9% (inactive) | 41.2% (active)
CC1CCN(Cc2c(C(=O)N/N=C/c3ccccc3O)nnn2-c2nonc2N)CC1 | 57.7% (active) | 41.1% (active) | 64.4% (active) | 56.8% (active)
c1cnc2ccc(-n3ccnc3)cc2c1 | 24.2% (inactive) | 23.8% (inactive) | 19.9% (inactive) | 22.4% (inactive)
COc1cc(/C=N/NC(=Nc2ccc(C)cc2)c2nc3ccccc3s2)ccc1O | 35.6% (inactive) | 9.45% (inactive) | 11.4% (inactive) | -38% (inactive)
Cc1ccc(C(=O)Nc2nc(-c3ccccn3)cs2)cc1S(=O)(=O)N1CCOCC1 | 17% (inactive) | 29% (inactive) | 13.8% (inactive) | 35.8% (active)
COc1ccc2cc3c(N)nn(C(=O)c4ccc(F)cc4)c3nc2c1 | 69.8% (active) | 36.1% (active) | 56.7% (active) | 36.3% (active)
CN(C)S(=O)(=O)c1ccc(-c2csc(N/N=C/c3ccco3)n2)cc1 | -2.21% (inactive) | 16.7% (inactive) | -22.3% (inactive) | 20.1% (inactive)

SMILES | inhibition [1] | inhibition [2] | inhibition [3] | inhibition [4]
Cc1cc(=O)[nH]c(NN=Cc2cc(Br)ccc2O)n1 | 76.2% (active) | 64% (active) | 51.2% (active) | 64.8% (active)
Cc1ccc(NC(=O)c2cc3ccccc3oc2=O)cc1S(=O)(=O)N(C)C | 82.9% (active) | 78.5% (active) | 67% (active) | 63.7% (active)
Cc1cccc[n+]1CC(=O)/C=C1\N(C)c2ccccc2C1(C)C | 8.01% (inactive) | 20.6% (inactive) | -9.04% (inactive) | 23.5% (inactive)
CC1CCc2c(sc(NC(=O)c3cccs3)c2C(=O)O)C1 (stereo not drawn) | 33.8% (inactive) | 60.6% (active) | 11.8% (inactive) | 54.1% (active)
COc1ccc(-c2cn[nH]c2-c2ccc(OC)cc2)cc1 | 59.5% (active) | 34.7% (active) | 38.7% (inactive) | 33.8% (active)
Cc1cccc(C)c1-c1ccc(CN2C(CC(C)C)C(=O)N(Cc3cn(CC4CCCCC4)nn3)CCS2(=O)=O)cc1 (stereo not drawn) | 21.1% (inactive) | 21.2% (inactive) | 24.4% (inactive) | 22.6% (inactive)
O=C(N/N=C/c1sc(N2CCOCC2)nc1-c1ccccc1)c1cccc(S(=O)(=O)N2CCCC2)c1 | 53.4% (active) | 67% (active) | 50.8% (active) | 72% (active)
Cc1cc(=O)[nH]c(N/N=C/c2cc(C)n(CC(F)(F)F)c2C)n1 | 22% (inactive) | 60.4% (active) | 43.5% (inactive) | 60.3% (active)
CC(=O)N(C(C)=O)c1ncc2c([nH]c3ccccc32)c1C#N | 47.9% (active) | 30.6% (active) | 48.5% (active) | 26.8% (active)
COc1cc(OC)c2nc(C)c3c(c2c1)N(c1ccc(O)cc1)CC3 | 5.19% (inactive) | 37.7% (active) | 12.8% (inactive) | 30.1% (active)
O=C(N/N=C/c1c(O)ccc2ccccc12)c1cccc(C(F)(F)F)c1 | 82.3% (active) | 78.6% (active) | 60.8% (active) | 77.4% (active)
Cc1ccc(C(=O)O/N=C(\N)c2ccccc2)c(Cl)c1 | -11.9% (inactive) | -35.4% (inactive) | -120% (inactive) | -64.6% (inactive)
CN1CC(=O)N2C(c3ccc(Cl)cc3)c3[nH]c4ccccc4c3C[C@H]2C1=O (stereo partly drawn) | 41.6% (inactive) | 29.5% (active) | 25% (inactive) | 33.9% (active)
O=C(CNS(=O)(=O)Cc1ccccc1)NNc1ccccc1 | 3.12% (inactive) | 12.1% (inactive) | 12.8% (inactive) | 16.3% (inactive)
C#CCN(C[C@@H]1[C@@H](OC(=O)NCCCCCC)[C@@H](OC(=O)NCCCCCC)Cn2c(=O)ccc(=O)n21)S(=O)(=O)c1ccc(C)cc1 | 23.3% (inactive) | 31.7% (active) | 23.8% (inactive) | 33.4% (active)
CCCCC(=O)NC(c1cccs1)c1cc(Cl)c2cccnc2c1O (stereo not drawn) | 44.5% (active) | 40.6% (active) | 27.5% (inactive) | 49.9% (active)
CCOC(=O)c1c(C)n(C)c2ccc(OC)c(NC(=O)c3cccs3)c12 | 22.9% (inactive) | 35.7% (active) | 41.6% (inactive) | 44.5% (active)
Cc1[nH]ccc2cc3nc4ccccc4c3cc12 | 13.9% (inactive) | 36.2% (active) | 31.7% (inactive) | 39.4% (active)
O=C(Nc1nc(-c2ccc(F)c(F)c2)cs1)c1ccc(OCC2CCCO2)cc1 (stereo not drawn) | 7.06% (inactive) | 36% (active) | 5.41% (inactive) | 39.4% (active)
NC(=S)N/N=C1\CCSc2ccc(Cl)cc21 | 39.3% (inactive) | 22.9% (inactive) | 6.53% (inactive) | 16.1% (inactive)
CCc1nc(Cl)c(C#N)c2c1CCCC2 | 43.2% (active) | 34.1% (active) | 34.8% (inactive) | 28.9% (active)
